# ATXN2 expr inh = ATXN2 expression inhibition. HEK-293 ATXN2-luciferase reporter, luminescence, 24 h. Potency, µM (highest dose often 57 µM), for inactives: at the highest dose activity change, negative = inhibition, actives largely listed as inhibitors. 360,000 compounds, 0.72% hits. AID 1745845; note: % is set by controls: 0 for no effect and ±100 for the full control effect; nearly all actives have a fitted effect of over 55% in size
#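 ATXN2-luciferase reporter cells (luciferase flanked by upstream and downstream ATXN2 gene portions) were treated 24 h at 37 °C with compounds at up to 57 uM. SteadyGlo luminescence gave expression; GF-AFC fluorescence gave viability.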
# KB-V1 MDR tox = kills drug-selected multidrug resistant KB-V1 cells | KB-V1 MDR cells viability, CellTiter-Glo, 72 h | Potency, µM (titrated, usually from 46.1 µM), actives largely listed as cytotoxic | 400,000 compounds, 3.4% hits | AID 1347076; note: % is set by controls: 0 for no effect and ±100 for the full control effect; nearly all actives have a fitted effect of over 60% in size
#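 Cells of the MDR subline KB-V1 are plated, dosed with compound at multiple concentrations, and incubated 72 h at 37 degrees C; CellTiter-Glo is then added and luminescence read after 10 min.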
# HepG2 viability = counter-screen for TGF-b inhibitors: cytotoxicity in HepG2 cells. HepG2 CAGA-GFP viability, ATP luminescence, 18 h. 410,000 compounds, 0.76% hits. Potency, µM (doses to about 46.1 µM), inactives show top-dose activity change, negative = cytotoxicity, actives largely listed as cytotoxic
#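 CellTiter-Glo luminescence gave cytotoxicity after 18 hours at 37 degrees C. The cells were HepG2 CAGA-GFP in 1% FBS DMEM, stimulated with 500 pg/mL TGF-beta after compound addition. %Activity was normalised to no-cell wells (complete cell-killing) and DMSO (no toxicity), and curves were fitted and classified.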
# S2 tox = reduces viability in counter-screen for ATXN expression inhibitors | S2 cells (HEK-293 line with an ATXN2-luciferase reporter) viability, CellTiter-Fluor protease fluorescence, 24 h | Potency, µM (titrated, usually from 56.7 µM), hits mostly cytotoxic | 400,000 compounds, 0.49% hits; note: nearly all actives have a fitted effect of over 40% in size
# TGFb inhibitor = blocks TGF-b signaling; HepG2 CAGA-GFP TGF-b/SMAD3 reporter, GFP fluorescence, 18 h; TGF-beta stimulated, 500 pg/mL final; Potency, µM (highest dose often 46.1 µM), for inactives: at the highest dose activity, negative = inhibition, usual class: inhibitors; 410,000 compounds, 1.2% hits; AID 588855; note: % is set by controls: 0 for no effect and ±100 for the full control effect; nearly all actives have a fitted effect of over 65% in size
#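 TGF-beta reporter screen: HEPG2 CAGA-GFP, 1% FBS, 500 pg/mL TGF-beta final, 18 h; per-cell GFP summed per well; curves fitted and categorized by class.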
# KB-3-1 tox = kills parental KB-3-1 adenocarcinoma cells; Potency, µM (doses to about 46.1 µM), usual class: cytotoxic; KB-3-1 viability, CellTiter-Glo ATP luminescence, 72 h; 400,000 compounds, 1.4% hits; AID 1347075; note: % is set by controls: 0 for no effect and ±100 for the full control effect; nearly all actives have a fitted effect of over 60% in size
#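 72 h, 37 °C compound treatment of KB-3-1 parental cells; CellTiter-Glo added, 10 min, luminescence read. Data corrected against DMSO-only plates and normalized before curve fitting.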
# The depositor's hits bear a star; i = inactive; ? = inconclusive; . = no result given; ! = a repeat was not active. Most compounds without a hit are left out; they make up all but 5.9% or so of the library. Calls come from the whole dose curve; as a rule, active = well fitted curve in the direction sought with a large enough effect; inconclusive = small, poorly fitted or top-dose-only effect, or another doubt; inactive = no such curve, though single readings can be large; an effect the other way counts as inactive or inconclusive. Potency is the fitted concentration of half-maximal effect.
SMILES,ATXN2 expr inh,KB-V1 MDR tox,HepG2 viability,S2 tox,TGFb inhibitor,KB-3-1 tox
O=C(CSc1nc2ccccc2c(=O)n1Cc1ccco1)N1CCCCCC1,-17.3%,18.4µM*,-30.2%,i,-16.1%,?
CCC(=O)c1cn(CC(=O)Nc2c(C)cccc2C)c2ccccc12,6.0%,i,2.0%,i,-5.0%,i
CCOC(=O)[C@H](CCc1ccccc1)N[C@H]1CCc2ccccc2N(CC(=O)O)C1=O,24.3µM*!,i,11.9%,35.5µM*!,9.1%,i
CC[C@H]1OC(=O)[C@H](C)[C@@H](O[C@H]2C[C@@](C)(OC)[C@@H](O)[C@H](C)O2)[C@H](C)[C@@H](O[C@@H]2O[C@H](C)C[C@H](N(C)C)[C@H]2O)[C@](C)(O)C[C@H](C)C(=NOCOCCOC)[C@H](C)[C@@H](O)[C@]1(C)O,-10.3%,.,.,i,.,.
Nc1ncn([C@@H]2O[C@H](CO)[C@@H](O)[C@H]2O)c(=O)n1,6.31µM*!,?,-28.9%,i,11.2µM*,?
CC(=O)N1C=CN(C(C)=O)C(c2cn(C)c3ccccc23)C1c1cn(C)c2ccccc12 (stereo not given),-6.1%,23.1µM*,-21.8%,i,-23.1%,?
Fc1ccccc1-c1nc(NCc2ccco2)c2ccccc2n1,.,i,-1.4%,i,7.2%,i
O=[N+]([O-])c1ccc(O)c(C(C#Cc2ccccc2)N2CCOCC2)c1 (stereo not given),23.4%,i,-3.7%,i,12.6µM*,i
Cc1cc(C)cc(NC(=O)[C@H]2O[C@@H]3OC(C)(C)O[C@@H]3[C@H]3OC(C)(C)O[C@H]32)c1,12.7%,i,-2.9%,i,-19.0%,?
COc1ccc(NC(=O)c2cc(-c3ccc(C)o3)nc3ccccc23)c(OC)c1,.,?,-55.7%,i,27.1%,i
CC(C)(C)c1ccc(C(=O)Nc2cc(-c3nc4ccccc4o3)ccc2Cl)cc1,9.1%,i,-32.8%,i,-5.5%,i
O=C(NCC1(N2CCOCC2)CCCC1)c1cnn(-c2nccc(-c3ccco3)n2)c1C1CC1,.,.,.,i,.,.
COc1cc(/C=N/NC(=O)c2cc(-c3ccccc3OC(C)C)nc3ccccc23)ccc1O,30.8%,11.6µM*,-44.2%,?,-3.5%,18.4µM*
COc1cccc(-c2cc(=O)c3cc(NC(=O)c4ccccc4)ccc3[nH]2)c1,-15.7%,i,-6.6%,?,?,1.64µM*
CCCCC(=O)N(C)c1c(CC)nc2c(OCC3CCCCC3)cccn12,?,25.9µM*,-49.9%,i,?,?
COc1cccc(-n2cnc3sc(C)c(C)c3c2=O)c1,20.9%,20.6µM*,-5.2%,i,-2.8%,i
O=CNc1cc(-c2cccc(F)c2)cn2c(-c3ccc(F)cc3)cnc12,-29.7%,?,-10.6%,i,?,i
COc1cccc(-c2nc(NC(C)(C)C)c3ccccc3n2)c1O,-0.3%,23.1µM*,-18.6%,i,-51.6%,?
O=C(NN1C(=O)C2C3C=CC(C3)C2C1=O)c1ccccc1 (stereo not given),3.2%,i,4.1%,i,?,i
NC[C@@H]1O[C@@H](O[C@H]2[C@@H](O)[C@H](O[C@@H]3[C@@H](O)[C@@H](N)C[C@H](N)[C@H]3O[C@H]3O[C@H](CN)[C@@H](O)[C@@H](O)[C@H]3N)O[C@H]2CO)[C@H](N)[C@@H](O)[C@@H]1O,2.1%,.,.,i,.,.
CCCNC(=O)C1(C)CCN(C(=O)c2cccc(C(F)(F)F)c2)C1 (stereo not given),6.3%,i,3.3%,i,-2.0%,i
Cn1cc(CN2CCC(C(=O)NC(c3ccc(F)cc3)c3ccc4ccccc4n3)CC2)c2ccccc21 (stereo not given),28.2µM*,?,10µM*,28.2µM*,?,?
c1ccc(CSc2nnc(-c3ccco3)n2Cc2ccco2)cc1,28.1%,20.6µM*,2.6%,i,-13.5%,?
CC(=O)c1ccc(OC2(C)CCN(Cc3cc4ccccc4[nH]3)C2)cc1 (stereo not given),-13.1%,i,-23.2%,i,9.2%,i
COc1cc(OC)c(-c2oc3ccccc3c(=O)c2O)c(OC)c1,?,?,3.9%,i,?,8.2µM*
SMILES,ATXN2 expr inh,KB-V1 MDR tox,HepG2 viability,S2 tox,TGFb inhibitor,KB-3-1 tox
O=C(/C=C/c1ccc2c(c1)OCO2)NCCSCc1ccc(Cl)cc1,-30.4%,i,-1.9%,i,10.6%,18.4µM*
CCN1CCN(CCCNC(=O)Cn2c(-c3cccs3)cc3ccccc32)CC1,-8.2%,i,-1.9%,?,-3.0%,i
O=C(NCC(c1ccco1)N1CCCC1)c1ccc(Cl)cc1 (stereo not given),4.9%,i,-9.4%,i,-3.4%,i
Cc1ccc(-c2nnn(CC(=O)Nc3ccc(S(=O)(=O)N4CCC(C)CC4)cc3)n2)cc1,-31.8%,?,-59.3%,i,?,i
Cc1ccc(C(=O)CCS(=O)(=O)c2ccc(F)cc2)cc1,4.4%,i,12.6µM*,i,15.8µM*,?
Cc1ccc(C)c(NC(=O)C2(C)CCCN2C(=O)C(C)C)c1 (stereo not given),6.9%,i,4.9%,i,14.1%,i
O=C(CNC(=O)C(c1ccccc1)c1ccccc1)OCC(=O)c1cccc2ccccc12,.,i,0.1%,.,20.4%,i
COc1cc2ncc3c(-c4ccccc4)nn(-c4ccc(C)cc4)c3c2cc1OC,8.7%,?,-34.1%,i,?,i
CCCOc1ccc(C2C(=O)N(C3CCCCCC3)CC(=O)N2CCC2=CCCCC2)cc1OC (stereo not given),.,.,-6.1%,.,-1.5%,.
COc1ccccc1-c1c(C#N)c(N)nc2c1CCc1ccccc1-2,33.9%,16.4µM*,-53.3%,i,-22.8%,13µM*
CC(=O)N(C(C)=O)N1C(=O)/C(=C/c2ccc(Cl)cc2)SC1=S,?,i,-35.8%,?,15.8µM*,i
CCC(=NCCc1c(C)[nH]c2ccc(C)cc12)C1=C(O)CC(c2ccccc2)CC1=O (stereo not given),-13.8%,i,-14.9%,i,?,0.731µM*
CC(C)(C)c1ccc(C(=O)NC2(C(F)(F)F)NC(=O)N(CCc3ccccc3)C2=O)cc1 (stereo not given),?,i,20µM*,?,10µM*,i
COc1ccc2cc(CNCc3ccccc3Cl)c(N3CCCC(CO)C3)nc2c1 (stereo not given),.,.,.,i,.,.
CN(C)CC(O)COC(c1ccc(Cl)cc1)c1ccc(Cl)cc1 (stereo not given),?,i,15.8µM*,?,?,i
CCc1nc2c(OCCC3CCCCC3)cccn2c1N(C=O)Cc1ccccc1,?,i,-95.2%,?,?,i
O=C(CC(Nc1ccccc1)C(=O)O)c1ccccc1 (stereo not given),124.2%,i,-3.4%,i,-5.1%,i
CN(C)c1ccc2nc3c(=O)[nH]c(=O)nc-3n(CC(O)C(O)C(O)CO)c2c1 (stereo not given),.,i,-19.9%,12.6µM*,33.7%,i
COc1ccc(C(=O)CSc2nc3ccccc3n2CC(=O)c2ccccc2)cc1,-16.3%,?,-5.4%,?,-21.5%,i
CC1=Nc2cc(C(=O)NC(C)C)ccc2Sc2ccc(C)cc21,.,.,3.2%,.,?,.

# Source: PubChem (National Center for Advancing Translational Sciences (NCATS))
